# Data from PubChem BioAssay (EPA / NIEHS).
# Records with an inconclusive call do not appear. The source made the active and inactive calls. The calls were made as follows: active = hit-call score of the fitted dose curve at least 0.9, where 1 is the maximum; inconclusive = response in the unintended direction; inactive = score below 0.9.
# How the values were obtained:
# [1] = target: human Opioid Receptor Mu (Opiate Mu), OPRM1 (gene 4988) (UniProt P35372); assay: NVS_GPCR_hOpiate_mu: NovaScreen (NVS) G Protein-Coupled Receptor Assay for human Opioid Receptor Mu (Opiate Mu) (AID 2283290);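 also: hits lower bound tracer signal versus DMSO meaning displacement of the ligand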
# human Opioid Receptor Mu (Opiate Mu), OPRM1 (gene 4988), sequence (P35372 whole entry, looked up): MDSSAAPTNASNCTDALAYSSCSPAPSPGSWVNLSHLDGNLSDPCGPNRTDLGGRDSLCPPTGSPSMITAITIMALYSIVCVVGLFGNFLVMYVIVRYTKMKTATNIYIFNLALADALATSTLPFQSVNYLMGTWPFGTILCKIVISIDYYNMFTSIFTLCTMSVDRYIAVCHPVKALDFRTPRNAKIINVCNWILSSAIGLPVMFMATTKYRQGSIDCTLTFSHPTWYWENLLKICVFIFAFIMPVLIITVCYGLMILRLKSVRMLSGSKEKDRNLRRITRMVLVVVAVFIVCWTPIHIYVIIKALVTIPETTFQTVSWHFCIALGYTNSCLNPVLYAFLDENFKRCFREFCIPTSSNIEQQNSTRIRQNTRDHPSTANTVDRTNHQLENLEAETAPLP
# Outline: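 Here, radioligand binding to CHO-extracted receptor was measured after 2.5 h using filter-based scintillation detection. Initial single-concentration screening used 25 uM in duplicate with plate controls; confirmed actives went to concentration-response testing.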
# [2] = target: Estrogen receptor (Homo sapiens) + Estrogen receptor beta (Homo sapiens) (UniProt P03372+Q92731); assay: OT_ER_ERaERb_0480: Odyssey Thera (OT) 8-hour HEK293T Protein-Complementation Assay for Estrogen Receptor-alpha/-beta Heterodimer (AID 2283352)
# Estrogen receptor (Homo sapiens) + Estrogen receptor beta (Homo sapiens), sequence (P03372 whole entry, looked up, the tested form may be a part): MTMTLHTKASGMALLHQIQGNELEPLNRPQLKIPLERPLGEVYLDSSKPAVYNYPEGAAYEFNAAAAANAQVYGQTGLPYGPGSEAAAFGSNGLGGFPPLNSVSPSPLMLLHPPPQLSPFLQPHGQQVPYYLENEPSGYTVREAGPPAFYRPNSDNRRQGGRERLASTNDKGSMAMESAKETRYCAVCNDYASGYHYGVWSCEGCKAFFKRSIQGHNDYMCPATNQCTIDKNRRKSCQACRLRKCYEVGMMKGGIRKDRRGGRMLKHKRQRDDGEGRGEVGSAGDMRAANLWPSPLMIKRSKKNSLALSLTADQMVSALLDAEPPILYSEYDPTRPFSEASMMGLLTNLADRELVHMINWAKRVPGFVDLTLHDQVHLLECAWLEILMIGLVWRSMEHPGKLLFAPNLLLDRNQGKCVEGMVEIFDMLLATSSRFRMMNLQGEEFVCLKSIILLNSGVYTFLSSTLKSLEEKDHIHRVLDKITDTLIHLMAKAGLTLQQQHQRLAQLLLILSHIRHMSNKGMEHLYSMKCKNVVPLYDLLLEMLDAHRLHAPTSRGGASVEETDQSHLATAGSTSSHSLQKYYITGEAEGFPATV
# Estrogen receptor (Homo sapiens) + Estrogen receptor beta (Homo sapiens), sequence (Q92731 whole entry, looked up, the tested form may be a part): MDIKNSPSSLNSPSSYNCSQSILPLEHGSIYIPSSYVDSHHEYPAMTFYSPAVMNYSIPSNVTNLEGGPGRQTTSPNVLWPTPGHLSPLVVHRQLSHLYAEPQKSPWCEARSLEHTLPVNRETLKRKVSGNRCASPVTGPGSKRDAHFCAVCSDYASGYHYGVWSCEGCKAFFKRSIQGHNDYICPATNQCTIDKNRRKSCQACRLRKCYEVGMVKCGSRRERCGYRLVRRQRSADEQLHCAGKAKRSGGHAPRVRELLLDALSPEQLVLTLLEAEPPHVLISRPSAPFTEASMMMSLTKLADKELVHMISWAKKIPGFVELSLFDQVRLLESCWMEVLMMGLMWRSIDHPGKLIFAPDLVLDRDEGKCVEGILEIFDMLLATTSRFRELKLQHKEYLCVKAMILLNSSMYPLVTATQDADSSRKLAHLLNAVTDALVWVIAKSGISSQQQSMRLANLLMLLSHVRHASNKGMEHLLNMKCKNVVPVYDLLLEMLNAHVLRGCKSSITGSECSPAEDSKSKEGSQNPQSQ
# Outline: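 Fluorescence intensity readout from a protein-fragment complementation reporter in HEK293T; ER-alpha/ER-beta LBD heterodimer. Dosing 8 h. Gain-of-signal fit relative to DMSO negative control; laser scanning cytometry of whole-well cell population.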
# PGR (gene 5241) = PGR (gene 5241) (UniProt P06401); assay: TOX21_PR_BLA_Followup_Antagonist_ratio: Tox21 HEK293 Progesterone Receptor (PR) Antagonism Beta-lactamase Follow-Up Assay, Ratio (AID 2283934);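 also: PR-UAS-bla HEK293T cells stimulated with 1 nM R5020 agonist for 16 hr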
# PGR (gene 5241), sequence (P06401 whole entry, looked up): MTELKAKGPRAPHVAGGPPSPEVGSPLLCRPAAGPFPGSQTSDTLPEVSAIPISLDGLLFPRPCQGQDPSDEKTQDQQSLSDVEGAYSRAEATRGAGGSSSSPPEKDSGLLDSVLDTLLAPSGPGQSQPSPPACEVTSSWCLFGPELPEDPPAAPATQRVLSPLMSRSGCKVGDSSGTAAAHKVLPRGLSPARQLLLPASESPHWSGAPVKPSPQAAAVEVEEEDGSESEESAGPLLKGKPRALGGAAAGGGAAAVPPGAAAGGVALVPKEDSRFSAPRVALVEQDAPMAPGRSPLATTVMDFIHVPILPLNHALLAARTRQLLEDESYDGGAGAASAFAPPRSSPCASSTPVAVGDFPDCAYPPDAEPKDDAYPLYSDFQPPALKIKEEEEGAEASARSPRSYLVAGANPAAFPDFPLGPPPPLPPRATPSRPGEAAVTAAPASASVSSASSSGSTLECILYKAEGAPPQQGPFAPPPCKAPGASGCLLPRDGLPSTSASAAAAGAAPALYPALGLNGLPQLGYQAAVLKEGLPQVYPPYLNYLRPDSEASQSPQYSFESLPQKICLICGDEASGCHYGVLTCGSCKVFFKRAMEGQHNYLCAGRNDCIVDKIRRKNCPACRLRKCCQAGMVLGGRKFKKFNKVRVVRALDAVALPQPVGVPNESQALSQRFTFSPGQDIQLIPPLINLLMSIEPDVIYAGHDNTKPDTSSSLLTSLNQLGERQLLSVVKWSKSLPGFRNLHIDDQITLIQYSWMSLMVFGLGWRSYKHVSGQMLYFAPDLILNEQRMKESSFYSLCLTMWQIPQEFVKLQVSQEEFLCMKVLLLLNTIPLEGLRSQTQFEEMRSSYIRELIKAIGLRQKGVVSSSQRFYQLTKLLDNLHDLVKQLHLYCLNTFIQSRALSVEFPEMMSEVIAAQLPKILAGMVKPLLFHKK
# Outline: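 Antagonist mode used 1 nM R5020 (final) as agonist on a beta-lactamase reporter line in HEK293T cells. Activity was taken from the substrate cleavage ratio after 16 hr exposure.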
smiles,measurement,setting,value
CCCCCCCCCCCCCCCCCC[N+](C)(C)C,AC50,[1],3.4 µM (active)
C=C1CC[C@H]2C[C@@H]1C2(C)C,outcome,[2],inactive
c1cc[c]([Bi]([c]2ccccc2)[c]2ccccc2)cc1,AC50,PGR (gene 5241),16.3 µM (active)
